High-throughput results deposited in PubChem BioAssay by National Center for Advancing Translational Sciences (NCATS).
Sampled rows, rich in hits. Any-hit rate of the full collection: about 3.8%.
S2 tox – cell viability loss in ATXN counter-screen. Potency, µM (highest dose often 56.7 µM), hits mostly cytotoxic. AID 651635. 400,000 tested, 0.49% active. S2 cells (HEK-293 line with an ATXN2-luciferase reporter) viability, CellTiter-Fluor protease fluorescence, 24 h; note: nearly all actives have a fitted effect of over 40% in size
Nrf2 inh – Nrf2 pathway inhibition | A549 ARE-Fluc reporter, luciferase luminescence, 18-24 h | Potency, µM (series often up to 46 µM), most hits filed as inhibitors | 360,000 tested, 2.1% active | AID 504444; note: nearly all actives have a fitted effect of over 60% in size
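Cells were seeded and rested 2 h, then exposed to compounds for 18-24 h. CellTiter-Fluor was read first as a viability measure. BugLite was added 15 min before the final luminescent read of ARE-luciferase activity in A549 cells.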
ATXN2 expr inh – ATXN2 expression inhibition. HEK-293 ATXN2-luciferase reporter, luminescence, 24 h. Potency, µM (titrated, usually from 57 µM), usual class: inhibitors. 360,000 tested, 0.72% active; note: nearly all actives have a fitted effect of over 55% in size
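qHTS (up to 57 uM final) was run with 24 h compound exposure of reporter cells at 37 °C. Each well was multiplexed: SteadyGlo luminescence measured ATXN2-luciferase expression after a fluorogenic Gly-Phe-AFC viability readout (25 uM final).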
A549 viability – counter-screen for Nrf2 inhibitors: cytotoxicity in A549 cells | 390,000 tested, 0.16% active | A549 ARE-Fluc cells, CellTiter-Fluor viability, 18-24 h | Potency, µM (highest dose often 46 µM), actives largely listed as inhibitors
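A549 ARE_Fluc cells in 5% FBS OPTI-MEM were exposed to compounds in concentration-response for 18-24 h at 37 deg C. Viability was read by CellTiter-Fluor fluorescence (Ex 405/Em 525) after 30 min, before the luciferase read.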
HepG2 tox – counter-screen for TGF-b inhibitors: cytotoxicity in HepG2 cells; HepG2 CAGA-GFP viability, ATP luminescence, 18 h; Potency, µM (highest dose often 46.1 µM), hits mostly cytotoxic; 410,000 tested, 0.76% active
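CellTiter-Glo luminescence gave cytotoxicity after 18 hours at 37 degrees C. The cells were HepG2 CAGA-GFP in 1% FBS DMEM, stimulated with 500 pg/mL TGF-beta after compound addition. %Activity was normalised to no-cell wells (complete cell-killing) and DMSO (no toxicity), and curves were fitted and classified.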
TGFb inhibitor – blocks TGF-b signaling; 410,000 tested, 1.2% active; AID 588855; HepG2 CAGA-GFP TGF-b/SMAD3 reporter, GFP fluorescence, 18 h; TGF-beta stimulated, 500 pg/mL final; Potency, µM (series often up to 46.1 µM), actives largely listed as inhibitors; note: nearly all actives have a fitted effect of over 65% in size
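Inhibition of TGF-beta-driven CAGA-GFP reporter expression in HEPG2 cells is measured by cellular GFP fluorescence after 18 h stimulation with 500 pg/mL recombinant TGF-beta in 1% FBS medium at 37 degrees C.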
Numbers stand for hits; . = inactive; ? = inconclusive; / = no result given; ! = a repeat was not active; [ ] = another dose, or the depositor's remark. Calls come from the whole dose curve; as a rule, active = well fitted curve in the direction sought with a large enough effect; inconclusive = small, poorly fitted or top-dose-only effect, or another doubt; inactive = no such curve, though single readings can be large; an effect the other way counts as inactive or inconclusive.

SMILES	S2 tox	Nrf2 inh	ATXN2 expr inh	A549 viability	HepG2 tox	TGFb inhibitor
CC(=O)c1ccc(N(CC(=O)NC2CCCCC2)C(=O)CNC(=O)c2ccco2)cc1	.	.	.	.	.	.
COc1cccc2cc(C(=O)Nc3ccc(CC(=O)O)cc3)c(=O)oc12	.	1.5µM	3.5µM	.	.	.
Oc1ccc(CNc2ccccc2F)c2cccnc12	11µM!	?	18µM!	.	.	7.1µM
Cc1[nH]n(-c2ccccc2)c(=O)c1/C=N/Nc1nncc(-c2ccccc2)n1	.	?	2.8µM	.	.	?
Cc1cccc(C(=O)N2CCOc3ccc(CN(C)Cc4cc(C5CC5)n[nH]4)cc3C2)n1	.	/	/	/	/	/
CC(=O)Nc1ccc(C=NNc2ccc([N+](=O)[O-])cc2S(=O)(=O)Nc2ccccc2C(=O)O)cc1	.	.	.	?	.	.
CN(C)S(=O)(=O)c1ccc(-c2csc(N/N=C/c3ccc(O)cc3)n2)cc1	/	.	?	?	13µM	?
COCCNC(=O)COc1ccc(Oc2ccccc2)cc1	?	.	.	.	.	.
Cc1ccccc1Cn1c(CN2CCN(c3cc(Cl)ccc3C)CC2)nc2c1c(=O)[nH]c(=O)n2C	/	.	/	.	.	.
CCN1C=CC(=C2C(=O)c3ccccc3C2=O)C=C1	?	1.6µM	1.1µM	.	.	.
CCCCCCCN1CCN=C1N(C)C	.	.	.	.	.	?
c1ccc(-c2noc(-c3ccncc3)n2)nc1	.	?	.	.	10µM	.
Cn1nc(-c2ccc(OCC(=O)Nc3cccc(C(F)(F)F)c3)cc2)c2ccccc2c1=O	?	26µM	.	?	.	?
CC1=C(C(=O)N(C(C)C)C(C)C)CC(CC(=O)NCc2ccco2)C(=O)N1Cc1ccc(C(C)(C)C)cc1 (centres undefined)	?	/	?	/	.	18µM
CCCC(=O)Nc1ccc(C(=O)Nc2cc(C(F)(F)F)ccc2Cl)cc1	.	10.3µM	?	.	.	?
COc1ccc(-n2c(SCC(=O)NCC3CCCO3)nc3c(c2=O)SCC3)cc1OC (centres undefined)	.	.	.	.	.	.
CCN1CCc2c(sc(NC(=O)c3ccc(S(=O)(=O)N(CC)c4ccccc4)cc3)c2C(N)=O)C1	.	16µM	.	23µM	.	.
COc1cc(OC)c(OC)cc1/C=C/C(=O)OCC(=O)Nc1c(C)n(C)n(-c2ccccc2)c1=O	.	.	/	.	.	.
Cc1cc(N2CCOCC2)n2nc(C)c(-c3ccccc3Cl)c2n1	.	16µM	.	?	.	.
CC(C)c1ccc2[nH]c(O)c(N=NC(=O)c3cccc(S(=O)(=O)N4CCCCC4)c3)c2c1	?	18µM	.	?	.	.
O=C1CCCC2=C1C(c1cccs1)n1nc(SCc3ccccc3F)nc1N2 (centres undefined)	.	18µM	.	.	.	?
Cc1c(C(=O)C(=O)N2CC=C(c3ccccc3)CC2)c2ccccc2n1C	.	.	.	.	.	.
CCC/C=C(\CCC)C(NS(=O)(=O)c1cccc2cccnc12)c1ccc(C(=O)OC)cc1 (centres undefined)	.	.	?	.	.	?
O=C1c2ccc(Br)cc2C(=O)N1c1ccc(Cc2ccncc2)cc1	.	21µM	.	.	.	.
O=C(NCCCN1CCOCC1)C(=O)NCc1ccc(Cl)cc1	.	.	.	.	.	.
Cn1c(-c2ccccc2)c(C#Cc2ccc(N)cc2)c2ccccc21	.	.	.	.	.	3.5µM
Cc1cc(C)n2nc(SCc3cccc(S(=O)(=O)N(C)C)c3)nc2n1	.	.	.	.	.	.
O=C(Nc1ccc(Cl)cc1)c1ccc(CN2CCc3ccccc3C2)cc1	?	?	?	.	.	?
COC(=O)C1CCN(C2=C(NS(=O)(=O)c3ccc(Cl)cc3)C(=O)c3ccccc3C2=O)CC1	?	?	.	.	.	?
CCCCCCCCN1C(=O)[C@H](CC(=O)NCCCOCCCC)C[C@@]2(C(=O)OCC)CCCC=C12	?	/	.	/	/	/
